This is an account of results in PubChem BioAssay (NCATS).

Experiment [1] can be described thus: OV-KATE Cancer Cell Toxicity qHTS against the NCATS CANVASS Library (AID 1347345). The method in brief: (§1)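 1000 cells/well; 4 h settle; 11-pnt titration; 72 h, 37 degrees C, 5% CO2; CellTiter-Glo, 15min RT; luminescence read.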
On the technique in general: Quantitative high-throughput screening tests each substance at several concentrations.

Experiment [2] is described as follows: HPAF-II Cancer Cell Toxicity qHTS against the NCATS CANVASS Library (AID 1347346). Note: series mostly up to about 38 µM; nearly all actives have a fitted effect of over 55% in size. The essentials:
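Cytotoxicity in HPAF-II pancreatic cancer cells: 72 h treatment across 11 concentrations, ATP-based CellTiter-Glo luminescence endpoint.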

Experiment [3] can be described thus: UWB1.289 Cancer Cell Toxicity qHTS against the NCATS CANVASS Library (AID 1347347). Note: nearly all actives have a fitted effect of over 60% in size. Note: potency is the fitted concentration of half-maximal effect. The essentials:
as §1

Experiment [4] in a line: OV-SAHO Cancer Cell Toxicity qHTS against the NCATS CANVASS Library (AID 1347348). Note: series mostly up to about 38 µM; nearly all actives have a fitted effect of over 55% in size. The method in brief: as §1
Experiment [5] can be described thus: SW1088 Cancer Cell Toxicity qHTS against the NCATS CANVASS Library (AID 1347350). Note: nearly all actives have a fitted effect of over 75% in size. The essentials:
as §1

Experiment [6] can be described thus: U-118MG Cancer Cell Toxicity qHTS against the NCATS CANVASS Library (AID 1347351). Note: series mostly up to about 38 µM. The essentials:
as §1

Experiment [7] can be described thus: COV-362 Cancer Cell Toxicity qHTS against the NCATS CANVASS Library (AID 1347352). Note: series mostly up to about 38 µM. The method in brief:
(§2)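 qHTS cytotoxicity: compounds tested in 11 concentrations on 1000 seeded cells per well over 72 h; bortezomib served as control; signal from CellTiter-Glo luminescence.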

Experiment [8] can be described thus: UWB1.289-WTBRCA1 Cancer Cell Toxicity qHTS against the NCATS CANVASS Library (AID 1347354). The method in brief:
as §2

Experiment [9] in a line: HPAF-II 12hr Apoptosis Induction qHTS against the NCATS CANVASS Library (AID 1347358). The essentials: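 Apoptosis in HPAF-II pancreatic cancer cells is scored as caspase 3/7 luminescence following a 12-hour exposure to an 11-point compound series.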
The nature of experiment [10]: HEK293 12hr Apoptosis Induction qHTS against the NCATS CANVASS Library (AID 1347361). The method in brief: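 HEK293 cells (500/well, DMEM + 10% FBS) were exposed to natural products across an 11-point series for 12 hours at 37 degrees C. Caspase-3/7 activity was then measured with DEVD luciferase luminescence after 15 min at room temperature.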
The nature of experiment [11]: KB-8-5-11 Cancer Cell Toxicity qHTS against the NCATS CANVASS Library (AID 1347364). Note: nearly all actives have a fitted effect of over 75% in size. Note: potency is the fitted concentration of half-maximal effect. The method in brief: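 Natural products were titrated in 11 points onto KB-8-5-11 cells, 500 per well, and cytotoxicity was scored from CellTiter-Glo luminescence after 72 hr culture.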
A short description of experiment [12]: qHTS for Hypoxia signaling pathway (HIF-1) agonists against the NCATS CANVASS Library (AID 1347375). The method in brief: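 Inducers of HIF-1 signaling were detected in ME-180 cells bearing an HRE-driven beta-lactamase reporter after 17 h compound exposure. Activity came from CCF4-AM FRET emission ratio (460/530 nm) in qHTS format.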
A short description of experiment [13]: qHTS assay for small molecule disruptors of mitochondrial membrane potential screened against the NCATS CANVASS Library (AID 1347389). Note: series mostly up to about 46 µM; nearly all actives have a fitted effect of over 60% in size. The method in brief: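 Compounds tested in 11-point qHTS series on HepG2 cells for 1 hr; membrane-potential dye added for 30 min at 37C. Lower red-to-green ratio indicates loss of potential.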
Experiment [14] can be described thus: Secretion counterscreen for inhibitors of the SERCaMP assay screened against the NCATS CANVASS Library (AID 1347390).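 Note: light from luciferase secreted into medium read as a measure of general secretion; series mostly up to about 77 µM.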 The essentials:
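Counterscreen for secretory-pathway interference: after 4 h attachment, SH-SY5Y-GLuc cells were exposed 20 hours to compounds (final 0.001 - 77 uM), then coelenterazine added and GLuc luminescence recorded; Brefeldin A served as control.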
(In general: The purpose of a counterscreen is to sort out artefacts and off-target activity.)

Experiment [15] is described as follows: qHTS for activators of Nrf2/ARE signaling pathway screened against the NCATS CANVASS Library (AID 1347391). Note: nearly all actives have a fitted effect of over 60% in size. The essentials: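 Cells carrying an ARE-driven beta-lactamase reporter (HepG2 background) are dosed for 16 h, then stained with CCF4. Cell viability in the same wells is measured by CellTiter-Glo luminescence.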
The nature of experiment [16]: qHTS for activators of dead-cell proteases activity screened against the NCATS CANVASS Library (AID 1347392).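 Note: luminescence from protease leaking out of membrane-damaged cells cleaving impermeant substrate; rising signal means more cytotoxicity.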 The method in brief: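 HepG2 cells (2000/well) attached 18 h at 37C, then exposed 5 h to compounds (11-point qHTS). Dead-cell protease activity read as luminescence from cell-impermeant AAF-aminoluciferin substrate after 15 min at room temperature.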
A short description of experiment [17]: qHTS for inhibitors of ER calcium dysfunction: SERCaMP assay screened against the NCATS CANVASS Library (AID 1347393).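 Note: series mostly up to about 77 µM; lower secreted reporter signal means inhibitor of ER calcium depletion; nearly all actives have a fitted effect of over 40% in size.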 The essentials:
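qHTS in SH-SY5Y reporter cells: 16 h compound pretreatment, 4 h thapsigargin, then secreted Gaussia luciferase measured by luminescence.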

A short description of experiment [18]: qHTS for inhibitors of Wild type Zika virus screened against the NCATS CANVASS Library (AID 1347396).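 Note: ATP luminescence of surviving cells so rescue from viral cell killing; series mostly up to about 46 µM.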 The essentials:
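Vero 766 cells, 1000/well, o/n attach; cpds pin-transferred (11-pt qHTS); WT Zika added; 72 h, 37C, 5% CO2; CellTiter Glo lumi. Uninfected + vehicle = 100% inhibition.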

A short description of experiment [19]: Redox Reaction Profiling qHTS: Assay Interference Panel against the NCATS CANVASS Library (AID 1347401). The essentials: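 Resazurin (5 uM) conversion to resorufin measured with 200 uM DTT in 50 mM HEPES pH 7.3, 50 mM NaCl. Compounds tested in 11-point qHTS series. Fluorescence (ex 525/em 598 nm) read before and after 15 min dark incubation.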
Experiment [20] is described as follows: qHTS for Antimalaria activity screened against the NCATS CANVASS Library (AID 1347380).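 Note: Plasmodium falciparum strain Dd2 asexual parasites grown in red blood cells; series mostly up to about 29 µM; nearly all actives have a fitted effect of over 40% in size.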 The method in brief:
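Growth inhibition of asexual erythrocytic P. falciparum Dd2 was quantified by SYBR Green DNA staining. Cultures grew 72 h with compound (11-point series) in hypoxic gas at 37C; lysis and staining lasted 18 h.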

Records with an inconclusive call do not appear. Activity calls are given as the source filed them. Calls come from the whole dose curve; as a rule, active = well fitted curve in the direction sought with a large enough effect; inconclusive = small, poorly fitted or top-dose-only effect, or another doubt; inactive = no such curve, though single readings can be large; an effect the other way counts as inactive or inconclusive.

In the case of `C=C1CCC2C(C)(C(=O)O)CCC(CC/C(C)=C/C(=O)NC(CCC(N)=O)C(=O)O)[C@@]2(C)C1` (stereo not given in full), the Potency result in experiment [1], in experiment [2], in [3], in experiment [4], in [5] and in [6] was “inactive” each time. Further, the Potency result in experiment [7], in [8], in experiment [9], in experiment [11], in [13] and in experiment [14] was “inactive” each time. The Potency result in [15], in experiment [16], in experiment [17] and in [19] was “inactive” throughout. The compound was classed as inactive in experiment [10], in experiment [12] and in experiment [18].

As for `COc1cc([C@@H]2c3cc4c(cc3C[C@@]3(O[C@@H]5O[C@H](CO)[C@@H](O)[C@H](O)[C@H]5O)COC(=O)[C@H]23)OCO4)cc(OC)c1OC`, the Potency entry in experiment [2], in experiment [4], in experiment [13], in [14], in experiment [16] and in [17] was “inactive” in each case. For the same compound, in experiment [19], the Potency result is “inactive”. Further, in experiment [11], the Potency was 0.0526 µM (active). Moreover, in [12], the compound was classed as inactive.

For the compound `C/C1=C/[C@@H](C)[C@H](O)[C@@H](O)/C=C/CC/C=C/C(=O)O[C@@H]1[C@H](C)C(=O)/C=C/CC1CC(=O)NC(=O)C1`, the Potency result in [2], in experiment [5], in experiment [8], in experiment [9], in experiment [11] and in experiment [20] was “inactive” throughout. Also, the Potency entry in [13], in [16] and in [17] was “inactive” in each case. For the same compound, the result in [10], in experiment [12] and in experiment [18] was inactive.

Consider `O=C1OC(CCO)c2cccc(O)c21` (stereo not given), for which the Potency result in [1], in experiment [2], in experiment [3], in experiment [4], in experiment [5] and in [6] was “inactive” throughout. In addition, the Potency result in experiment [7], in [8], in experiment [11], in experiment [20], in experiment [13] and in [15] was “inactive” each time. Besides, the Potency result in [17] and in experiment [19] was “inactive” in each case. Moreover, the result in [10], in experiment [12] and in [18] was inactive.

For `O=C(OC[C@H]1O[C@@H](OC(=O)c2cc(O)c(O)c(O)c2)[C@H](OC(=O)c2cc(O)c(O)c(O)c2)[C@@H](OC(=O)c2cc(O)c(O)c(O)c2)[C@@H]1OC(=O)c1cc(O)c(O)c(O)c1)c1cc(O)c(O)c(O)c1`, the Potency in experiment [3] is 18.8 µM (active). Also, the Potency result in experiment [9], in experiment [14] and in experiment [16] was “inactive” in each case. The compound was called inactive in [10] and in experiment [18].

In the case of `Cc1cc(O)cc2c1C(=O)c1c(O)cc(O)cc1C2=O`, the Potency result in experiment [1], in [2], in experiment [3], in experiment [4], in experiment [5] and in experiment [6] was “inactive” in each case. Also, the Potency result in experiment [7], in experiment [8], in experiment [9], in experiment [11], in [13] and in [14] was “inactive” each time. For the same compound, the Potency result in [15], in experiment [16] and in experiment [17] was “inactive” in each case. For the same compound, the call in experiment [12] and in experiment [18] was inactive.
